Compound activity (PubChem BioAssay)
Most compounds without a hit are left out; they make up all but 12% or so of the library.
Sfp inh: inhibitors of Bacillus subtilis Sfp phosphopantetheinyl transferase. hit rate 3.5% among 310,000. Q9F4F7. AID 1490. Biochemical Sfp PPTase activity, qHTS. Potency, µM, most hits filed as inhibitors;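 also: the enzyme is Sfp with the accession as filed and its product quenches rhodamine fluorescence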
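Compounds were incubated with enzyme (final 15 nM) for 15 min at room temperature before substrate addition started the reaction. Fluorescence at 525 nm excitation, 598 nm emission was recorded immediately and after 30 minutes.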
G9a block: inhibitors of human histone lysine methyltransferase G9a; Q96KQ7; G9a H3K9 monomethylation, AlphaScreen, 2 h; Potency, µM (titrated, usually from 102 µM), actives largely listed as inhibitors; hit rate 8.8% among 350,000; also: nearly all actives have a fitted effect of over 75% in size
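G9a (20 nM) was preincubated 15 min with compound, then reacted 2 h at room temperature with 500 nM biotin-H3K9 peptide and 20 µM SAM. Monomethyl-H3K9 detected by AlphaScreen using anti-H3K9me1 antibody.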
HP1b binding inh: HP1-beta chromodomain-methylated histone interaction inhibition | P83916 | AlphaScreen HP1-beta / biotin-H3K9me3 peptide binding | Potency, µM (titrated, usually from 114 µM), most hits filed as inhibitors | hit rate 0.56% among 390,000 | AID 540317; also: nearly all actives have a fitted effect of over 70% in size
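HP1-beta protein (50 nM final) preincubated 30 min at room temperature with biotinylated H3(1-18)K9me3 peptide (50 nM) in PBS pH 7.4, 0.01% Tween-20, then compound added for 30 min. AlphaScreen streptavidin donor/nickel chelate acceptor beads (10 ug/mL final), 30 min dark, luminescence read.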
BAZ2B inh: blocks human BAZ2B | AlphaScreen BAZ2B-H3K14Ac peptide displacement | Potency, µM (top dose mostly 114 µM), hits mostly inhibitors | hit rate 4.4% among 360,000 | AID 504333; also: nearly all actives have a fitted effect of over 60% in size
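BAZ2B 50 nM plus b-H3(5-23)K14Ac 50 nM, PBS pH 7.4/0.01% Tween-20, 30 min RT; compound added (max 110 uM), 30 min RT; streptavidin donor/Ni-chelate acceptor beads 10 ug/mL final, 20 min dark; AlphaScreen read.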
JMJD2A Tudor inh: blocks the human JMJD2A Tudor domain; AlphaScreen JMJD2A-Tudor / H3K4me3 peptide binding; O75164; hit rate 4.4% among 390,000; Potency, µM (highest dose often 114 µM), hits mostly inhibitors; AID 504339; also: nearly all actives have a fitted effect of over 50% in size
Target sequence (O75164 whole entry, looked up, the tested form may be a part): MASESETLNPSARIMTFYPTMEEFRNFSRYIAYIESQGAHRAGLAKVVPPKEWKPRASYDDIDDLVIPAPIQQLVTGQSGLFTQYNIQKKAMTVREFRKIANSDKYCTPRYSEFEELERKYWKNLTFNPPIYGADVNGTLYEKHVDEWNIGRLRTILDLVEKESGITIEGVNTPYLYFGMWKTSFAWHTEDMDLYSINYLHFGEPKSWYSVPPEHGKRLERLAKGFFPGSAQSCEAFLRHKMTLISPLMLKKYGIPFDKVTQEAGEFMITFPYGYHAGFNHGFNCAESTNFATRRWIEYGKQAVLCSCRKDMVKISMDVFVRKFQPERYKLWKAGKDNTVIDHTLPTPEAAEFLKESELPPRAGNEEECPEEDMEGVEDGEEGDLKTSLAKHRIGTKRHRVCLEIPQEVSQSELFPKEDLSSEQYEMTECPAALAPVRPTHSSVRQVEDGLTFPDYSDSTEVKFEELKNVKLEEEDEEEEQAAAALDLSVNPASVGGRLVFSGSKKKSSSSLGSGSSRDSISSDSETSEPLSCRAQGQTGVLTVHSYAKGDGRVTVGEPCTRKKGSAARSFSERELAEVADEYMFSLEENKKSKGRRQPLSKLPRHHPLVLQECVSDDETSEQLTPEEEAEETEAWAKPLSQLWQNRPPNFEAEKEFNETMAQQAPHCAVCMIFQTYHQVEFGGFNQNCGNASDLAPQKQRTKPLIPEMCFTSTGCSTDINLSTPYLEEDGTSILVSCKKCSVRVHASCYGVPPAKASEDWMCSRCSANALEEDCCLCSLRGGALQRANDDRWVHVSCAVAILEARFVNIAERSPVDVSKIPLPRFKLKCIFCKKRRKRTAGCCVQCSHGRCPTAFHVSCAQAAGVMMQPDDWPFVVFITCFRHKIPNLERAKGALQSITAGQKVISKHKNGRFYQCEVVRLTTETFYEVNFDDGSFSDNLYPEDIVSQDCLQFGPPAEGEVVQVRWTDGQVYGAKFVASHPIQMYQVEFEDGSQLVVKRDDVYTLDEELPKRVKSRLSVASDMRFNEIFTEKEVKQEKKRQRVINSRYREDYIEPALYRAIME
A number is an active result; – = inactive; ? = inconclusive; · = not tested or not shown; [ ] = remark or other dose. Calls follow the shape of the dose curve; as a rule, active = well fitted curve in the direction sought with a large enough effect; inconclusive = small, poorly fitted or top-dose-only effect, or another doubt; inactive = no such curve, though single readings can be large; an effect the other way counts as inactive or inconclusive.

SMILES	Sfp inh	G9a block	HP1b binding inh	BAZ2B inh	JMJD2A Tudor inh
C[C@]1(C(=O)NCC2CC2)C=C[C@@H](Cc2ccccc2)N1C(=O)c1ccccc1	–	·	·	·	·
Cc1ccc(C(=O)Nc2ccc(N3CCN(C)CC3)cc2)cc1C	–	71µM	–	–	–
c1ccc(CCNc2ccccc2)cc1	–	?	·	56.2µM	·
Cc1ccc(OCc2nc(-c3ccccn3)no2)cc1	–	–	–	–	–
O=C(c1ccc(N2CCOCC2)c([N+](=O)[O-])c1)N1CCCCC1	–	–	–	–	–
Cc1ccc(S(=O)(=O)NC(Cc2ccccc2)C(=O)O)cc1 (stereo not given)	–	–	–	–	–
Cc1ccccc1/C=N/n1c(COc2ccccc2)n[nH]c1=S	–	2µM	–	–	–
NC(=S)NNC(=O)c1cccc(Cl)c1	?	70.8µM	–	–	–
CC(=O)NC(=S)Nc1ccccc1N1CCCCC1	–	50µM	–	–	–
CCc1ccc(C(=O)NNc2ccc(Cl)cc2)cc1	–	10µM	–	?	–
CCOC(=O)N1CCN(CC(=O)c2c[nH]c3ccc(F)cc23)CC1	–	50.1µM	·	–	·
CC(=O)N1CC=C2C(C#N)=C(N)C(C#N)(C#N)[C@H](c3ccoc3)[C@H]2C1	–	?	–	–	–
COc1ccccc1CN1C(=O)[C@H]2Cc3c([nH]c4ccccc34)C(C)(C)N2C1=O	·	·	–	·	–
CC(C)OC(=O)c1c(NC(=O)C2CC=CCC2C(=O)O)sc2c1CCCCC2 (stereo not given)	–	45µM	–	?	–
N#CC(=C=[N-])c1nc2ccccc2nc1-[n+]1cccc(NC(=O)c2ccc(F)cc2)c1	–	–	·	–	·
C[C@H](CO)N1C[C@H](C)[C@@H](CN(C)C(=O)Nc2ccccc2)Oc2ccc(NC(=O)Cc3ccccc3)cc2C1=O	·	·	–	·	–
O=[N+]([O-])c1nn(-c2ccc3c(c2)OCCO3)n(O)c1=NCc1ccc(F)cc1	–	?	?	35µM	35µM
COc1ccccc1-c1sc2cc3c(cc2c1C#Cc1cncn1C)OCO3	·	·	–	·	20µM
c1cc(CNc2ccc(N3CCOCC3)cc2)ccn1	50µM	40µM	–	?	–
Cc1nc(C)c(C(=O)C2=C(O)C(=O)N(CCCn3ccnc3)C2c2ccc(Cl)cc2)s1 (stereo not given)	–	–	–	–	?
Cn1c(/C(C#N)=C/c2ccc(O)cc2)nc2ccccc21	–	·	–	–	–
CCn1c(CNC(=O)Cc2ccc(OC)cc2)n[nH]c1=S	–	?	–	–	?
Cc1ccc(S(=O)(=O)NC(=O)c2ccc(Br)o2)c(C)c1	–	–	–	–	–
O=C(CCCN1C(=O)/C(=C/c2cccs2)SC1=S)Nc1ccc(O)c(C(=O)O)c1	?	45µM	·	?	·
COCC(C)NC(=O)c1cc2c(=O)n3cccc(C)c3nc2s1 (stereo not given)	·	–	–	–	–
SMILES	Sfp inh	G9a block	HP1b binding inh	BAZ2B inh	JMJD2A Tudor inh
COc1cc(/C=C2\Oc3cc(O)ccc3C2=O)ccc1O	–	–[12.7 µM]	–	–	–
CCCCNc1c(-c2ccc(OC)c(Sc3ccc(OC)cc3)c2)nc2ccccn12	·	–[12.7 µM]	–	39.8µM	44.7µM
CN(C)C(=O)CSc1nnc(Cc2ccccc2)n1Cc1ccco1	–	?	–	–	–
COc1ccccc1N1C(=O)N(C(C)=O)C2C1Nc1ccccc1N2C (stereo not given)	–	7.1µM	–	·	?
COc1ccccc1N1CSC2=C(C#N)C(c3ccc(SC)cc3)CC(=O)N2C1 (stereo not given)	3.5µM	2.2µM	22µM	50µM	18µM
CC(=O)N(C)c1ccc(N=Cc2cc3c(cc2[N+](=O)[O-])OCO3)cc1	·	·	–	·	–
CC(C)NC(=O)CSc1ccccc1C(=O)NNC(=O)Cn1ccc(C(F)(F)F)n1	·	?	–	–	–
O=C(O)CSc1nnc(-c2cccs2)n1-c1ccc(Cl)cc1	–	?	?	–	17.8µM
COc1cc(CN2CCc3c([nH]c4ccccc34)C2)cc(OC)c1	–	32µM	?	35µM	7.9µM
CCOc1ccccc1CNC(=O)C1CCN(c2nc3ccccc3nc2C(F)(F)F)CC1	·	–	–	–	–
O=C(CN1C(=O)CCn2nc(-c3ccccc3)cc21)NCc1ccc(F)cc1	·	–	–	–	–
O=C(NC(=S)Nc1ccc(CN2CCOCC2)cc1)c1ccc(-c2ccc(Br)cc2)o1	–	·	–	–	–
C=CCC(NCc1ccccc1)c1ccccc1 (stereo not given)	–	–	–	–	–
C=CCOc1cccc(C(=O)Nc2ncn[nH]2)c1	–	?	–	56.2µM	–
CC(C)(C)c1ccc(S(=O)(=O)NC(Cc2ccccc2)C(=O)O)cc1 (stereo not given)	?	79µM	?	–	–
CC(C)COC(=O)CCNc1n[nH]c(=O)[nH]c1=O	–	–	–	–	–
COc1ccc(C(=O)N2CCCC(Nc3ccc(C)c(C)c3)C2)c(OC)n1 (stereo not given)	–	45µM	–	?	–
N#CCSc1n[nH]c2nc3c(c(=O)n12)C1(CCCC1)Cc1ccccc1-3	89µM	?	–	·	–
O=C(NC(NC(=S)Nc1ccccc1C(=O)O)C(Cl)(Cl)Cl)c1cccc([N+](=O)[O-])c1 (stereo not given)	–	?	–	–	79µM
N#Cc1ccc(CSc2nnc3[nH]c(=O)cc(N)n23)cc1	–	22µM	–	–	–
Cc1ccc(OC2=NS(=O)(=O)c3ccccc32)cc1	–	?	–	?	?
COc1cc(OC)cc(C(=O)NCC(=O)N2CCN(c3ccc(O)cc3)CC2)c1	56µM	22µM	?	–	22µM
CCOC(=O)C1CCCN(C(=O)c2cc3cc(OC)c(OC)cc3[nH]2)C1 (stereo not given)	–	–	–	–	–
O=C(c1ccc(F)c(F)c1)N1CCCc2ccccc21	–	–	–	–	–
CCOc1ccc(Oc2ccccc2NC(=O)CN2C(=O)NC3(CCCC3)C2=O)cc1	·	56.2µM	–	–	–
O=C(O)/C=C/C(=O)Nc1ccc(Oc2ccccc2)cc1	–	·	–	–	–
